According to PubChem BioAssay (EPA / NIEHS):
Results filed as inconclusive are left out. Calls of active or inactive are those of the source. How the source made its calls, unless noted: active means hit-call score of the fitted dose curve at least 0.9, where 1 is the maximum; inconclusive means response in the unintended direction; inactive means score below 0.9.

What was measured:
[1] = target: human Retinoic Acid Receptor beta (RARb), RARB (gene 5915) (UniProt P10826); experiment: ATG_RARb_TRANS: Attagene TRANS-FACTORIAL HepG2 Assay for human Retinoic Acid Receptor beta (AID 2283004)
Outline: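 Induction of reporter mRNA from a chimeric RARb-Gal4 construct was measured by RT-PCR, FAM labelling, HpaI digestion and capillary electrophoresis. Measurements followed 24 h compound treatment of transiently transfected human HepG2 liver cells, with DMSO as baseline.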

[2] = target: Peroxisome proliferator-activated receptor gamma (Homo sapiens) (UniProt P37231); experiment: ATG_PPARg_TRANS: Attagene TRANS-FACTORIAL HepG2 Assay for human Peroxisome Proliferator-activated Receptor-gamma (PPARg) (AID 2283007)
Outline: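 HepG2 cells are transiently transfected with GAL4-UAS reporter units driven by chimeric NR-Gal4 fusions and dosed for 24 h. Reporter mRNA is quantified by RT-PCR, 6-FAM labelling, HpaI digestion and capillary electrophoresis. Induction is scored against DMSO.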

[3] = target: Nuclear receptor subfamily 1 group I member 2 (Homo sapiens) (UniProt O75469); experiment: ATG_PXR_TRANS: Attagene TRANS-FACTORIAL HepG2 Assay for human Pregnane X Receptor (PXR) (AID 2283008)
Outline: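 Multiplexed TRANS reporter panel in HepG2; this component tracks PXR-Gal4-driven reporter mRNA after 24 h dosing, measured by RT-PCR with capillary electrophoresis fluorescence, fitted against DMSO.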

[4] = target: human Retinoic Acid Receptor gamma (RARg), RARG (gene 5916) (UniProt P13631); experiment: ATG_RARg_TRANS: Attagene TRANS-FACTORIAL HepG2 Assay for human Retinoic Acid Receptor gamma (RARg) (AID 2283009)
Outline: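 Transactivation of exogenous RARg-Gal4 fusion measured as reporter transcript induction after 24 h in transfected HepG2 cells. RNA reverse-transcribed, amplified, fluorescently labeled and resolved by capillary electrophoresis; increase relative to DMSO.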

[5] = target: human RAR-related Orphan Receptor beta (RORb), RORB (gene 6096) (UniProt Q92753); experiment: ATG_RORb_TRANS: Attagene TRANS-FACTORIAL HepG2 Assay for human RAR-related Orphan Receptor beta (RORb) (AID 2283010)
Outline: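 Read-out is reporter mRNA induction, quantified by RT-PCR with fluorescent capillary electrophoresis, 24 h post-dose in transiently transfected HepG2 expressing exogenous NR-Gal4 chimera. Activity fitted upward versus DMSO.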

[6] = target: human RAR-related Orphan Receptor gamma (RORg), RORC (gene 6097) (UniProt P51449); experiment: ATG_RORg_TRANS: Attagene TRANS-FACTORIAL HepG2 Assay for human RAR-related Orphan Receptor gamma (RORg) (AID 2283011)
Outline: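 Reporter transcripts from a transfected RORg-GAL4 chimera in HepG2 cells were quantified 24 h after dosing by RT-PCR, 6-FAM labelling, HpaI digestion and capillary electrophoresis; increases over DMSO baseline were fitted.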

[7] = target: human Retinoid X Receptor beta (RXRb), RXRB (gene 6257) (UniProt P28702); experiment: ATG_RXRb_TRANS: Attagene TRANS-FACTORIAL HepG2 Assay for human Retinoid X Receptor beta (RXRb) (AID 2283013)
Outline: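 Readout is reporter transcript induction after 24 h dosing. It is measured by RT-PCR of total RNA followed by fluorescent capillary electrophoresis. HepG2 liver cells carry transfected multiple reporter units driven by an exogenous RXRb-Gal4 fusion; activity is relative to DMSO.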

[8] = target: human Thyroid Receptor alpha (THRa1), THRA (gene 7067) (UniProt P10827); experiment: ATG_THRa1_TRANS: Attagene TRANS-FACTORIAL HepG2 Assay for human Thyroid Receptor alpha (THRa1) (AID 2283014)
Outline: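 Transcripts from GAL4-UAS-driven reporters, measured after 24 h compound exposure by RT-PCR plus capillary electrophoresis of 6-FAM-labeled fragments, were fitted for gain of signal relative to DMSO. Cells: transiently transfected HepG2 expressing NR-Gal4 chimeras.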

[9] = target: Retinoic acid receptor alpha (Homo sapiens) (UniProt P10276); experiment: ATG_RARa_TRANS: Attagene TRANS-FACTORIAL HepG2 Assay for human Retinoic Acid Receptor alpha (RARa) (AID 2283005)
Outline: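 HepG2 cells transiently transfected with multiple reporter units expressing chimeric RARα-GAL4 fusion, with GAL4-UAS-driven reporters. After 24 h compound exposure, reporter mRNA induction quantified by RT-PCR and capillary electrophoresis with fluorescent labeling; gain-of-signal fitted relative to DMSO control.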

[10] = target: human Peroxisome Proliferator-activated Receptor delta (PPARd), PPARD (gene 5467) (UniProt Q03181); experiment: ATG_PPARd_TRANS: Attagene TRANS-FACTORIAL HepG2 Assay for human Peroxisome Proliferator-activated Receptor delta (PPARd) (AID 2283002)
Outline: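 Multiplexed trans-activation format: HepG2 liver cells expressing exogenous NR-Gal4 chimeras and GAL4-UAS reporters were exposed for 24 h. Reporter mRNA was detected by RT-PCR with capillary electrophoresis fluorescence; activity fitted as gain of signal relative to DMSO.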

[11] = target: Retinoic acid receptor RXR-alpha (Homo sapiens) (UniProt P19793); experiment: ATG_RXRa_TRANS: Attagene TRANS-FACTORIAL HepG2 Assay for human Retinoid X Receptor alpha (RXRa) (AID 2283012)
Outline: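 TRANS format reporting activity of exogenous RXRa-Gal4 chimera in transiently transfected HepG2, 24 h exposure. Reporter transcripts quantified by RT-PCR with capillary electrophoresis, with gain of signal scored relative to DMSO.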

[12] = read-out: Intercellular Adhesion Molecule 1 (ICAM1), ICAM1 (gene 3383); experiment: BSK_3C_ICAM1: BioMAP Diversity Plus: 3C Assay for Intercellular Adhesion Molecule 1 (ICAM1) Biomarker Activity (AID 2283003; active means hit-call score of the fitted dose curve at least 0.9, where 1 is the maximum; inactive means score below 0.9); settings: primary human endothelial cells (HUVEC); actives raise or lower the signal
Outline: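 ELISA readout of ICAM1 in human umbilical vein endothelial cells in the 3C system, taken 24 h post-dose. Gain or loss of signal versus DMSO was fitted in both directions, with SRB total-protein staining run in parallel.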

[13] = BSK_3C_Proliferation: Cell Proliferation Assessment in the BioMAP Diversity Plus: 3C Assay (AID 2283006; active means hit-call score of the fitted dose curve at least 0.9, where 1 is the maximum; inactive means score below 0.9); settings: primary human endothelial cells (HUVEC)
Outline: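 Proliferation as total protein: sulforhodamine B (0.1%) stain of TCA-fixed subconfluent human umbilical vein endothelial cells, absorbance 560 nm, 48 h after dosing. Activity fitted in both directions against DMSO baseline.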

[14] = read-out: E-selectin (Homo sapiens) (UniProt P16581); experiment: BSK_3C_Eselectin: BioMAP Diversity Plus: 3C Assay for Eselectin Biomarker Activity (AID 2283015; active means hit-call score of the fitted dose curve at least 0.9, where 1 is the maximum; inactive means score below 0.9;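 further: cell surface E-selectin protein quantified by ELISA 24 h after dosing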); settings: primary human endothelial cells (HUVEC); actives raise or lower the signal
Outline: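 E-selectin ELISA readout, fitted bidirectionally relative to DMSO, taken 24 h post-dosing in HUVEC cultures of the 3C system. Overt cytotoxicity tracked with sulforhodamine B staining of parallel wells.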

[15] = read-out: Interleukin-1 alpha (IL1a), IL1A (gene 3552); experiment: BSK_BE3C_IL1a: BioMAP Diversity Plus: BE3C Assay for Interleukin-1 alpha (IL1a) Biomarker Activity (AID 2283016; active means hit-call score of the fitted dose curve at least 0.9, where 1 is the maximum; inactive means score below 0.9); settings: primary human bronchial epithelial cells; actives raise or lower the signal
Outline: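 IL-1a measured by ELISA after 24 h treatment of human primary bronchial epithelial cells, with gain or loss of signal fitted versus DMSO. Parallel cultures stained with SRB gauge overt cytotoxicity.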

[16] = read-out: Monocyte Chemoattractant Protein-1 (MCP1), CCL2 (gene 6347); experiment: BSK_3C_MCP1: BioMAP Diversity Plus: 3C Assay for Monocyte Chemoattractant Protein-1 (MCP1) Biomarker Activity (AID 2283017; active means hit-call score of the fitted dose curve at least 0.9, where 1 is the maximum; inactive means score below 0.9); settings: primary human endothelial cells (HUVEC); actives raise or lower the signal
Outline: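 MCP-1 was measured by ELISA 24 h after dosing in primary HUVEC 3C cultures and fitted in both directions relative to DMSO; cytotoxicity was checked by SRB total-protein staining in parallel wells.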

[17] = read-out: Monocyte Chemoattractant Protein-1 (MCP1), CCL2 (gene 6347); experiment: BSK_4H_MCP1: BioMAP Diversity Plus: 4H Assay for Monocyte Chemoattractant Protein-1 (MCP1) Biomarker Activity (AID 2283018; active means hit-call score of the fitted dose curve at least 0.9, where 1 is the maximum; inactive means score below 0.9); settings: primary human endothelial cells (HUVEC); actives raise or lower the signal
Outline: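 ELISA of MCP-1 (CCL2) 24 h after chemical dosing of HUVEC in the BioMAP 4H system. Gain or loss versus DMSO fitted; parallel SRB staining (560 nm) tracked overt cytotoxicity.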

[18] = read-out: Human Leukocyte Antigen - DR isotype (HLADR), HLA-DRA (gene 3122); experiment: BSK_3C_HLADR: BioMAP Diversity Plus: 3C Assay for Human Leukocyte Antigen - DR isotype (HLADR) Biomarker Activity (AID 2283019; active means hit-call score of the fitted dose curve at least 0.9, where 1 is the maximum; inactive means score below 0.9;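 further: ELISA of cell-surface HLA-DR on HUVEC 24 h after dosing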); settings: primary human endothelial cells (HUVEC); actives raise or lower the signal
Outline: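 Bidirectional fitting against DMSO was applied to the HLA-DR ELISA signal from human umbilical vein endothelial cells, 24 h post-dose. Cytotoxicity came from parallel SRB total-protein staining; 3C proliferation was counted by SRB at 48 h.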

Measured: AC50

human RAR-related Orphan Receptor gamma (RORg), RORC (gene 6097), sequence (P51449 whole entry, looked up, the tested form may be a part): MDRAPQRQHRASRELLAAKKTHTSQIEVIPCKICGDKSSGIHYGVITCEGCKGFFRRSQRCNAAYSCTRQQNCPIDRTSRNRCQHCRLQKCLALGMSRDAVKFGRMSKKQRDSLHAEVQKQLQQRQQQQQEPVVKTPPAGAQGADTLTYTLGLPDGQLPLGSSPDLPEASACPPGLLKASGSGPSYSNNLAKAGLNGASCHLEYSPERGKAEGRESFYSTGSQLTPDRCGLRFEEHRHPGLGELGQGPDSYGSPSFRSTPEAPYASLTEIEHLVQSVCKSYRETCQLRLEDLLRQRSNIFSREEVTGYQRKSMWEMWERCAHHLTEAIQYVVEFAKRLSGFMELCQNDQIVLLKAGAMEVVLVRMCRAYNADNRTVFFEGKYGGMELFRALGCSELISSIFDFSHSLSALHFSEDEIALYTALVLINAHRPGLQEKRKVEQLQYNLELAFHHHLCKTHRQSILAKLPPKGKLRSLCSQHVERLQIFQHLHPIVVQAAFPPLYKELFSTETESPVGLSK
human Retinoic Acid Receptor beta (RARb), RARB (gene 5915), sequence (P10826 whole entry, looked up, the tested form may be a part): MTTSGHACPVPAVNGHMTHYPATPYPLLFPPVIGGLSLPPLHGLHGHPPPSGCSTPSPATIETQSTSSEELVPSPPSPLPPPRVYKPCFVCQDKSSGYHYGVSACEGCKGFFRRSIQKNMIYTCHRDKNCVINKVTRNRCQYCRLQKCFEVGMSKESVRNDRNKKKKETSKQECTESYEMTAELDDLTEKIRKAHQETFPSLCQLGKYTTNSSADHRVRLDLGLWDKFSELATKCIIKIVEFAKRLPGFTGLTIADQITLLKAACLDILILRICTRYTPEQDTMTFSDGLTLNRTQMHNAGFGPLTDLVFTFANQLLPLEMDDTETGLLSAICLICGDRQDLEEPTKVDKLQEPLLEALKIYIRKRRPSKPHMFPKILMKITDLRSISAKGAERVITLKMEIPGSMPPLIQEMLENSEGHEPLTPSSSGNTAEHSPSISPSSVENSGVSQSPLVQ
human Thyroid Receptor alpha (THRa1), THRA (gene 7067), sequence (P10827 whole entry, looked up, the tested form may be a part): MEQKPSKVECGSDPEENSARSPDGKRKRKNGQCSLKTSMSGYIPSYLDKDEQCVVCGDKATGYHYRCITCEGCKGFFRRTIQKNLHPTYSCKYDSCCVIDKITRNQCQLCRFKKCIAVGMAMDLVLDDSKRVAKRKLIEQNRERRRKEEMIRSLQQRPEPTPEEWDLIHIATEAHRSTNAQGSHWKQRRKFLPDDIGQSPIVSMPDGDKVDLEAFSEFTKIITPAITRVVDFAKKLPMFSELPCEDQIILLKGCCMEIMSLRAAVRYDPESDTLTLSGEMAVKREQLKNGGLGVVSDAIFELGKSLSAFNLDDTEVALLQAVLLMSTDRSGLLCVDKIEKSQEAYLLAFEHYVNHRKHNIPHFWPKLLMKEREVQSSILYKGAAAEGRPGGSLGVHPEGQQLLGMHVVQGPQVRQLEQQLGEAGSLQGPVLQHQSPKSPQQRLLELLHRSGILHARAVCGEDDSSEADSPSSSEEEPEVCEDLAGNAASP
Peroxisome proliferator-activated receptor gamma (Homo sapiens), sequence (P37231 whole entry, looked up, the tested form may be a part): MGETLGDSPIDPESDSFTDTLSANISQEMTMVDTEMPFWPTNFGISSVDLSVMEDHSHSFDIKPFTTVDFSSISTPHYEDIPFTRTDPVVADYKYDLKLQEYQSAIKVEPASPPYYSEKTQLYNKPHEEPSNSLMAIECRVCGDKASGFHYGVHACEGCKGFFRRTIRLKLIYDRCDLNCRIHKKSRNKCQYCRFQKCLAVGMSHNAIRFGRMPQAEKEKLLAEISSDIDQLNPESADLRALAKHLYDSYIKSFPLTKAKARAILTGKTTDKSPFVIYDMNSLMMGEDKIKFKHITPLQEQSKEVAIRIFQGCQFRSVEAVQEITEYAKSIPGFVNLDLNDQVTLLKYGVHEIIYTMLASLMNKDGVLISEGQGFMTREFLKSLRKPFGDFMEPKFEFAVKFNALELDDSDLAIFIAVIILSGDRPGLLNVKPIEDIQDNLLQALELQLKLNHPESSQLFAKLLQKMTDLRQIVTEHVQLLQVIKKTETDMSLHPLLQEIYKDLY
Retinoic acid receptor alpha (Homo sapiens), sequence (P10276 whole entry, looked up, the tested form may be a part): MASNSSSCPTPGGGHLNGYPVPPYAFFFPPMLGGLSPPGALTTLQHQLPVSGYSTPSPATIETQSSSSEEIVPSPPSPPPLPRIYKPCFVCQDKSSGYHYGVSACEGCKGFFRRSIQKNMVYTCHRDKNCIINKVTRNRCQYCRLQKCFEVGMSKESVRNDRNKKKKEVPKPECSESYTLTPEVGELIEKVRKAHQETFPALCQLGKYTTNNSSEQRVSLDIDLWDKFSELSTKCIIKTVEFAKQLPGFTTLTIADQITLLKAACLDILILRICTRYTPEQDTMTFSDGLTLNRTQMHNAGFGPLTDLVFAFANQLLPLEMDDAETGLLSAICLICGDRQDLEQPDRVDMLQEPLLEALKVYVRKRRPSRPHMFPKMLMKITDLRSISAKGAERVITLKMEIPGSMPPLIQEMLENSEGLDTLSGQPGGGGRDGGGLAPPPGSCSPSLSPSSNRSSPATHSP
Nuclear receptor subfamily 1 group I member 2 (Homo sapiens), sequence (O75469 whole entry, looked up, the tested form may be a part): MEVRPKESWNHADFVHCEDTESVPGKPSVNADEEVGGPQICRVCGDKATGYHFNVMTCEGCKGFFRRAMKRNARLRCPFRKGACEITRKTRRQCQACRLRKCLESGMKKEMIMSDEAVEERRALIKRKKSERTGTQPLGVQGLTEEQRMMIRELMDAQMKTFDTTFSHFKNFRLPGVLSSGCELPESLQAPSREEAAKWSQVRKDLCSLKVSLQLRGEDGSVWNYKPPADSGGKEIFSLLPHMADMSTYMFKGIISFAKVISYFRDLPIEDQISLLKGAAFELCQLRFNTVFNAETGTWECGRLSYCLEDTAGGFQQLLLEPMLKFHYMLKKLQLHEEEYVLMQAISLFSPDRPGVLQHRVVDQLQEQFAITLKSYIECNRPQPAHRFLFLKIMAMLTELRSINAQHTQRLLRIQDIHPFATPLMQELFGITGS
human Peroxisome Proliferator-activated Receptor delta (PPARd), PPARD (gene 5467), sequence (Q03181 whole entry, looked up, the tested form may be a part): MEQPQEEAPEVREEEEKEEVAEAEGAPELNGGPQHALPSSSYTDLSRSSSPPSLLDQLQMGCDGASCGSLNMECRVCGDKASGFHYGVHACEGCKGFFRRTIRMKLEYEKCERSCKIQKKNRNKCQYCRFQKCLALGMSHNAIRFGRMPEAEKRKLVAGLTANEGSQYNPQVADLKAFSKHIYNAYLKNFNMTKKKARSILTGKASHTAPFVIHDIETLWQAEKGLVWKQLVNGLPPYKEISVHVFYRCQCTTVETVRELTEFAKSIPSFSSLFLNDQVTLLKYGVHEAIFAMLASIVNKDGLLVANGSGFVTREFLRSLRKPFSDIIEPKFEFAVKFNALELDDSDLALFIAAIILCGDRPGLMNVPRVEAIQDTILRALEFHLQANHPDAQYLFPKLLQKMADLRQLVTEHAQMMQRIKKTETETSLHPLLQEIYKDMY
human Retinoid X Receptor beta (RXRb), RXRB (gene 6257), sequence (P28702 whole entry, looked up, the tested form may be a part): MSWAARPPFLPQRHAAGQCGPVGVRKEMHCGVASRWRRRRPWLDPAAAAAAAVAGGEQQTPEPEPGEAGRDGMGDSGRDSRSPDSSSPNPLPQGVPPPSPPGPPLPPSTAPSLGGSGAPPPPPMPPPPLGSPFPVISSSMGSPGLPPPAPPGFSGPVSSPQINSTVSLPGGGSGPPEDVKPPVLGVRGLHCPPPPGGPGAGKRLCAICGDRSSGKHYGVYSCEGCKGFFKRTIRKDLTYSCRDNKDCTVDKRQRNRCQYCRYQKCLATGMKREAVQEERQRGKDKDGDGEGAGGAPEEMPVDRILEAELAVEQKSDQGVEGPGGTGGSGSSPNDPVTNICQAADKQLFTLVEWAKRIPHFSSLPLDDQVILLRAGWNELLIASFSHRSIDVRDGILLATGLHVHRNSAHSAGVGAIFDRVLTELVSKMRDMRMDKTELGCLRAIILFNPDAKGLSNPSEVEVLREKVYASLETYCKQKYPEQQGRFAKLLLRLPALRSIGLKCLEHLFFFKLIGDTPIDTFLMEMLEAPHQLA
human Retinoic Acid Receptor gamma (RARg), RARG (gene 5916), sequence (P13631 whole entry, looked up, the tested form may be a part): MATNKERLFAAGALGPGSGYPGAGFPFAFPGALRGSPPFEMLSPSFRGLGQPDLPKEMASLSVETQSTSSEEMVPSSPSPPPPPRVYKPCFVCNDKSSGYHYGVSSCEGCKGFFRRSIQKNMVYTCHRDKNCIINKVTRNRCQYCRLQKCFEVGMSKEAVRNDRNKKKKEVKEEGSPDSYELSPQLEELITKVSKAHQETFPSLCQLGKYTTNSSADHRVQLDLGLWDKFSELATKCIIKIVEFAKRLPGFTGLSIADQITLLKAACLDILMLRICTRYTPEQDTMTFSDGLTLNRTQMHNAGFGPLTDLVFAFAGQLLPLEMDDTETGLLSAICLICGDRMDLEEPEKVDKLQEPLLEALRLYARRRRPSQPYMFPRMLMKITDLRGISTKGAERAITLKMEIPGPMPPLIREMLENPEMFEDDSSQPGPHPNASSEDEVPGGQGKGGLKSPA
human RAR-related Orphan Receptor beta (RORb), RORB (gene 6096), sequence (Q92753 whole entry, looked up, the tested form may be a part): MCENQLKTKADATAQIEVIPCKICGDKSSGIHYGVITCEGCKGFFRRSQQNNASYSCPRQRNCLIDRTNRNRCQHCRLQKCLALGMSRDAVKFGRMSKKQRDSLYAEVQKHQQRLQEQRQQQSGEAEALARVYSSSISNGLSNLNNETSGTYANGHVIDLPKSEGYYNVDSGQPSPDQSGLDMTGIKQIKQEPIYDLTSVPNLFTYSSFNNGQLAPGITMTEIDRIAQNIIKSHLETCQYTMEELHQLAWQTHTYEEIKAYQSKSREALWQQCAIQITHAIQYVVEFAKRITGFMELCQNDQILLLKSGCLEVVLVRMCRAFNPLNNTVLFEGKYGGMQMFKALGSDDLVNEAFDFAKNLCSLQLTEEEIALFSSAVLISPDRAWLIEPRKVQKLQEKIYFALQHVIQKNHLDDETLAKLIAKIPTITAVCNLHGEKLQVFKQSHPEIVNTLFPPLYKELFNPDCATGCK

CCCCNC(=S)NCCCC
inactive: [1] | [2] | [3] | [4] | [5] | [6] | [7] | [8]

CC(C)CO
inactive: [1] | [9] | [5]

C[Si]1(C)O[Si](C)(C)O[Si](C)(C)O[Si](C)(C)O[Si](C)(C)O1
inactive: [10] | [2] | [3] | [6] | [11] | [8]

CCCCOCCOCCOC(C)=O
inactive: [10] | [6] | [11] | [8]

COC(OC)(C(=O)c1ccccc1)c1ccccc1
active: [3] 0.52 µM | [17] 0.016 µM
not listed: [1] | [5] | [6] | [8] | [9] | [10]
inactive: all other assays above

CC(C)(CO)C(O)C(=O)NCCCO (stereo not drawn)
inactive: [10] | [2] | [5] | [6] | [11]

Cc1c(O)cccc1O
inactive: [12] | [13] | [2] | [3] | [5] | [14] | [15] | [16] | [17] | [18]

CCCCOC(=O)C(C)CC (stereo not drawn)
inactive: [10] | [3] | [6] | [7]

CCCCC1CCC(=O)O1 (stereo not drawn)
inactive: [1] | [9] | [2] | [4] | [11] | [7]
active: [3] 41.4 µM

CC(C)(C)C1CCC(=O)CC1
inactive: [10] | [3] | [4] | [5] | [6] | [11] | [7]

O=C(O)CCCC(=O)O
inactive: [10] | [2] | [3]

Cc1cccc(C(C)(C)C)c1O
inactive: [1] | [9] | [2] | [4] | [11]
active: [7] 46.4 µM

CCCC/C=C/C=C\C=O
active: [2] 7.73 µM | [3] 1.57 µM
inactive: [10] | [11] | [8]

CCCCNS(=O)(=O)c1ccc(C)cc1
inactive: [10] | [3] | [11] | [8]

CC(C)(O)Cc1ccccc1
inactive: [1] | [9] | [5] | [6] | [8]

CCCCC(CC)COS(=O)(=O)O (stereo not drawn)
inactive: [10] | [6] | [8]

Cc1ccc(S(=O)(=O)N=C=O)cc1
inactive: [10] | [2] | [6] | [7]

C=CC(C)(O)CC/C=C(\C)CC (stereo not drawn)
inactive: [1] | [9] | [2] | [4] | [11] | [7]

CCCCC(=O)O
inactive: [1] | [9] | [4] | [5] | [6]

C=Cc1cccc(C)c1
inactive: [10] | [2] | [3] | [6] | [7] | [8]

Cc1cc(=O)[nH]c(=O)[nH]1
inactive: [3] | [6] | [11] | [8]

CC(=O)OC1CCCCC1
inactive: [9] | [3] | [4] | [5] | [6] | [11]

COc1cc(O)c(C(=O)c2ccccc2)cc1S(=O)(=O)O
inactive: [2] | [3] | [11] | [7]

CCOc1ccc(NC(N)=O)cc1
inactive: [9] | [2] | [4] | [5] | [7] | [8]
